Measurements reported in PubChem BioAssay.
Calls of active or inactive are those of the source.

Experiments:
[1] = tested on: Human papillomavirus type 1a protein E7 (residues 44-93); test: small molecules binding HPV E7 44-93 – biochemical, small-molecule microarray, residues 44-93, 635 nm fluorescence, primary screen (AID 1108); settings: fluorescence 635 nm, higher = more signal;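 further: E7 fragment applied at 1 µg/mL in TBST for 1 h at 4 C; score combines spot fluorescence with its signal to noise ratio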
[2] = hepatitis C replication reporter changes, two-sided – Huh7 cells, luciferase reporter, HCV replication inhibitor project, primary screen (AID 1109); settings: Huh7 HCV replicon luciferase reporter, 48 h; higher = more signal;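 further: huh7 hepatoma cells harbouring a luciferase neomycin HCV replicon reporter; luciferase luminescence as measure of HCV replicon replication; test concentration not given here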
[3] = biological target: Left-right determination factor 2 (Homo sapiens) (UniProt O00292); test: small molecules binding LEFTY2 protein – biochemical, small-molecule microarray, 635 nm fluorescence scan, primary screen (AID 1110); settings: higher = more signal
[4] = biological target: Calmodulin-1 (Homo sapiens) (UniProt P0DP23); test: small molecules binding calmodulin-1 with EGTA – biochemical, small-molecule microarray, Cy5-labelled CALM1, profiling panel (AID 1111); settings: Cy5-CALM1 binding fluorescence, higher = more signal;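 further: labelled calmodulin applied in Tris saline Tween buffer holding calcium plus EGTA and DTT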
[5] = biological target: Calmodulin-1 (Homo sapiens) (UniProt P0DP23); test: small molecules binding Ca-loaded calmodulin-1 – biochemical, small-molecule microarray, Cy5-labelled CALM1, plus calcium, artefact control for SMM control-protein annotation, profiling panel (AID 1112); settings: Cy5-CALM1 binding fluorescence, higher = more signal;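 further: score merges spot fluorescence with signal to noise from triplicate slides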
[6] = probe aWnt5a binding to arrayed compounds – biochemical, biotinylated probe, 635/667 nm fluorescence, primary screen (AID 1113); settings: small-molecule microarray, higher = more signal;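 further: score merges 667 nm fluorescence intensity with signal-to-noise per printed feature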
[7] = probe aShh binding to arrayed compounds – biochemical, biotinylated probe, 635/667 nm fluorescence, primary screen (AID 1114); settings: small-molecule microarray, higher = more signal;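 further: probe is biotin-labelled aShh protein from a stem cell growth factor screen; measures binding of labelled protein to compounds printed on the slide; score merges feature fluorescence at 667 nm with signal-to-noise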
[8] = probe aNog binding to arrayed compounds – biochemical, biotinylated probe, 635/667 nm fluorescence, primary screen (AID 1115); settings: small-molecule microarray, higher = more signal;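 further: probe is biotinylated aNog protein used at 0.15 µg/mL for 1 h at 4 C; z-score combines 667 nm fluorescence of each spot with its signal to noise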
[9] = biological target: Torsin-1A-interacting protein 1 (Homo sapiens) (UniProt Q5JTV8); test: compound microarray binding of lysate hLAP1 – cell lysate, small-molecule microarray, COS7 lysate, 635/667 nm fluorescence, primary screen (AID 1116); settings: 635 nm fluorescence, higher = more signal
[10] = biological target: Alpha-bungarotoxin (Bungarus multicinctus) (UniProt P60615); test: compounds binding labelled alpha-BTX control protein – biochemical, small-molecule microarray, Alexa647 label, 635/667 nm fluorescence, artefact control for SMM control protein annotation, profiling panel (AID 1117); settings: alpha-BTX-A647 binding fluorescence, higher = more signal
Albumin (Bos taurus) = Albumin (Bos taurus) (UniProt P02769); test: compounds binding labelled BSA control protein – biochemical, small-molecule microarray, Alexa647 label, 635/667 nm fluorescence, artefact control for SMM control protein annotation, profiling panel (AID 1118); settings: BSA-A647 binding, fluorescence 635 nm, higher = more signal;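 further: score merges 667 nm emission intensity and signal-to-noise per printed compound spot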
[11] = probe aXIP binding to arrayed compounds – biochemical, NeuroSMM set, 635/667 nm fluorescence, primary screen (AID 1119); settings: small-molecule microarray, higher = more signal, called active from +8 up or from −8 down;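 further: probe is the protein aXip251-270 applied at 1 µg/mL to compound-printed slides; binding of probe to printed compounds measured as 667 nm fluorescence plus signal to noise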
[12] = probe aNOTCH3 binding on compound microarray – biochemical, small-molecule microarray, 635/667 nm fluorescence, primary screen (AID 1120); settings: higher = more signal;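 further: probe is a biotin-tagged antibody raised against NOTCH3 rather than NOTCH3 protein; score merges spot fluorescence near 667 nm with spot signal to noise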
[13] = probe aNOTCH2 binding on compound microarray – biochemical, small-molecule microarray, 635/667 nm fluorescence, primary screen (AID 1121); settings: higher = more signal;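 further: score merges feature fluorescence read at 667 nm with its signal to noise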
[14] = biological target: Carbonic anhydrase 2 (Homo sapiens) (UniProt P00918); test: compounds binding carbonic anhydrase 2 – biochemical, small-molecule microarray, Alexa647-labelled CAII, profiling panel (AID 1122); settings: CAII-A647 binding fluorescence, higher = more signal
[15] = COS7 lysate on small-molecule microarray, probe aHis, 635 nm (AID 1123); settings: COS7 cell lysate, fluorescence, higher = more signal;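 further: z-score combines 667nm fluorescence intensity with signal-to-noise per printed compound spot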
[16] = probe aLAP1 signal on lysate-treated microarray – cell lysate, small-molecule microarray, COS7 lysate, primary screen (AID 1124); settings: probe aLAP1, fluorescence, higher = more signal;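 further: lysate comes from COS7 cells expressing LAP1 and is applied at 0.3 µg/mL; score merges spot fluorescence near 667 nm with signal-to-noise over triplicate slides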
Sam68 (KHDRBS1) = test: compounds binding KHDRBS1 protein – biochemical, small-molecule microarray, 635 nm fluorescence, primary screen (AID 1125); settings: higher = more signal;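 further: score merges 667 nm channel intensity with signal to noise over triplicate slides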
[17] = tested on: Chordin-like protein 2 (CHRDL2); test: compounds binding chordin-like 2 – biochemical, small-molecule microarray, 635 nm fluorescence, primary screen (AID 1126); settings: fluorescence 635 nm, higher = more signal;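 further: printed compound slides probed with Chrdl2 protein at 4 µg/mL for 1 h at 4 C; score merges 667 nm emission intensity with signal to noise over three replicate slides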
[18] = biological target: Concanavalin-A (Canavalia ensiformis) (UniProt P02866); test: compounds binding concanavalin A lectin – biochemical, small-molecule microarray, Alexa647 label, 635 nm, artefact control for SMM control protein annotation, primary screen (AID 1127); settings: ConA-A647 binding fluorescence, higher = more signal;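 further: z combines 667 nm emission intensity with signal-to-noise across three replicate slides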
Sequence of Concanavalin-A (Canavalia ensiformis) (P02866 whole entry, looked up): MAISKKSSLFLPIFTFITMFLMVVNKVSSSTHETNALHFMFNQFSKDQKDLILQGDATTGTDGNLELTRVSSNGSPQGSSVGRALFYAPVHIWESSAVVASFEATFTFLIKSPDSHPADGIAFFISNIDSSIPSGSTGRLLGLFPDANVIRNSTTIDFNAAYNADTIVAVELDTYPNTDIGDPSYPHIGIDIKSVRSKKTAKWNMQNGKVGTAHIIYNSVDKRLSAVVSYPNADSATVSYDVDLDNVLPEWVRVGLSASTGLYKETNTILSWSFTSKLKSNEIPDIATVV

Sequence of Alpha-bungarotoxin (Bungarus multicinctus) (P60615 whole entry, looked up): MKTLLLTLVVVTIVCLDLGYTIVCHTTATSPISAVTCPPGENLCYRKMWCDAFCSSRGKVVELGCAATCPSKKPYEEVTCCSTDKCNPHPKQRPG
Sequence of Torsin-1A-interacting protein 1 (Homo sapiens) (Q5JTV8 whole entry, looked up): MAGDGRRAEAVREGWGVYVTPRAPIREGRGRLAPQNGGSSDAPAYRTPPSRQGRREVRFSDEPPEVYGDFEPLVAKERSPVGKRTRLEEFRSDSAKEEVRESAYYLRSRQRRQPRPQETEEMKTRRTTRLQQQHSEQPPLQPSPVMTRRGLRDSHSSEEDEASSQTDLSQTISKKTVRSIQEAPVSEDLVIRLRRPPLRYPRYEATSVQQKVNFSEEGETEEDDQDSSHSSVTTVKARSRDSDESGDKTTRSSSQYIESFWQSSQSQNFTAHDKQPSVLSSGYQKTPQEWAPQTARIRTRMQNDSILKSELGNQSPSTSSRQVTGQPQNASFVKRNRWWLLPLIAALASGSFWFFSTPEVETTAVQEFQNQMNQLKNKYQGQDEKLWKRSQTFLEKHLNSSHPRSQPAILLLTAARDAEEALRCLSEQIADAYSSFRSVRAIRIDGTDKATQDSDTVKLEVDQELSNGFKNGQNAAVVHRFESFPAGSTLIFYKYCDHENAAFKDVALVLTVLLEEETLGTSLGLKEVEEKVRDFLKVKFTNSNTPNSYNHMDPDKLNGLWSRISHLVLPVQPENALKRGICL
Sequence of Albumin (Bos taurus) (P02769 whole entry, looked up): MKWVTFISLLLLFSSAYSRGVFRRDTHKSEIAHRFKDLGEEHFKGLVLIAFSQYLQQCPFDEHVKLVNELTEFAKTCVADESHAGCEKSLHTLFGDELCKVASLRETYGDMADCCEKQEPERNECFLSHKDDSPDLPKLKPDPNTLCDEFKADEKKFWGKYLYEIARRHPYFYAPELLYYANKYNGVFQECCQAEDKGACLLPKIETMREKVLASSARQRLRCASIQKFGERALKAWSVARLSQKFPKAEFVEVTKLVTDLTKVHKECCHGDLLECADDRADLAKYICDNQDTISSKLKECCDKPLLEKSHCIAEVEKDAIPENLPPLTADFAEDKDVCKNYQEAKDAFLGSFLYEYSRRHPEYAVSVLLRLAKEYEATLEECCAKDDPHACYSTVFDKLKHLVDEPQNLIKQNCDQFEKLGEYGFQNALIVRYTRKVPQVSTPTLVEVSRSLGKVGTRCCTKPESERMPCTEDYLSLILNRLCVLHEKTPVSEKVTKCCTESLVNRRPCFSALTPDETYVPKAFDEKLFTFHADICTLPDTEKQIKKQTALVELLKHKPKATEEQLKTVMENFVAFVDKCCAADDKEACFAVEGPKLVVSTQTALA
Sequence of Left-right determination factor 2 (Homo sapiens) (O00292 whole entry, looked up): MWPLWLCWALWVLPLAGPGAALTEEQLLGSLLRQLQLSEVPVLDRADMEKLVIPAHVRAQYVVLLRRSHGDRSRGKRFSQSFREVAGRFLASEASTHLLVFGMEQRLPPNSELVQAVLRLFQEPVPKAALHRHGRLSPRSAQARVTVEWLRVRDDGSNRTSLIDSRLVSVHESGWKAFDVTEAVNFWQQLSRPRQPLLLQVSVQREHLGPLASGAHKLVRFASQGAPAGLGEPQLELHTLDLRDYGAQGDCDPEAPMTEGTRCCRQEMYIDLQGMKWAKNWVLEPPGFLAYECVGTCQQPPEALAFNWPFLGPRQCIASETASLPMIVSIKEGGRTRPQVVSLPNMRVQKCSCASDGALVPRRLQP

SMILES | composite z-score [1] | z-score [2] | composite z-score [3] | composite z-score [4] | composite z-score [5] | composite z-score [6] | composite z-score [7] | composite z-score [8] | composite z-score [9] | composite z-score [10] | composite z-score (Albumin (Bos taurus)) | composite Z-score [11] | composite z-score [12] | composite z-score [13] | composite z-score [14] | composite z-score [15] | composite z-score [16] | composite z-score (Sam68 (KHDRBS1)) | composite z-score [17] | composite z-score [18]
COC(=O)CC=C[C@@H](C)[C@@H](C=NOC[C@H]1O[C@H](c2ccccc2)C=C[C@@H]1Oc1ccc(OC)cc1)NS(=O)(=O)c1ccc(C)cc1 | -1.1 | -0.787 | -0.233 | -1.07 | -0.467 | -0.147 | -0.112 | -0.181 | -0.306 | -0.183 | -0.453 | -0.769 (inactive) | -0.196 | -0.138 | -0.648 | -0.588 | -0.689 | -1.18 | 0.156 | -2.02
COc1ccc(O[C@@H]2[C@H](O)CO[C@H]2C=Cc2ccccc2)cc1 | -0.206 | 0.388 | -0.547 | -0.248 | -0.246 | -0.0685 | -0.283 | 0.0308 | -0.395 | -0.527 | 0.529 | -0.176 (inactive) | -0.0647 | -0.0488 | -0.338 | 0.0177 | -0.798 | 0.116 | -0.28 | -0.283
O=C1C[C@@H](O)[C@@H](O)[C@@H]2[C@@H]3C(=O)N(c4cccc(Oc5ccccc5)c4)C(=O)[C@@H]3CC[C@H]12 | -0.252 | 0.33 | 0.43 | 0.118 | -0.294 | -0.128 | -0.366 | -0.341 | 0.132 | 0.62 | 0.332 | 0.454 (inactive) | -0.085 | -0.137 | -0.0963 | 0.104 | 0.183 | 0.21 | 0.455 | 0.505
CC(C)=CCCC(C)=CCON=C1C[C@@H](O)[C@@H](O)[C@@H]2[C@@H]3C(=O)N(C4CCCCC4)C(=O)[C@@H]3CC[C@@H]12 | 0.0997 | -0.471 | 0.464 | -0.403 | -1.15 | -0.128 | -0.209 | -0.261 | 0.259 | -0.0585 | 0.0108 | 0.244 (inactive) | -0.0048 | -0.13 | 0.276 | -0.112 | 0.0694 | 0.493 | 1.01 | 0.124
O=C(NN=C1C[C@@H](O)[C@@H](O)[C@@H]2[C@@H]3C(=O)N(Cc4ccccc4)C(=O)[C@@H]3CC[C@@H]12)OCc1ccccc1 | -0.572 | 0.104 | 0.401 | -0.619 | -0.786 | -0.143 | -0.197 | -0.223 | -0.0694 | 0.0077 | -0.225 | 0.586 (inactive) | 0.0591 | -0.129 | -0.362 | -0.723 | -0.169 | -0.917 | 0.476 | -0.292
C[C@H]1CC[C@H]2C(=O)O[C@H](COc3ccc(C(C)(C)C)cc3)CN2[C@@H]1c1ccc(Br)cc1 | 0.179 | -0.145 | -0.281 | 1 | 0.101 | -0.139 | -0.0548 | 0.0051 | 0.303 | 1.15 | 0.513 | 1.48 (inactive) | -0.0435 | -0.123 | -0.232 | 0.263 | 0.253 | 0.421 | -0.0816 | 1.09
Cc1ccc(S(=O)(=O)n2c3ccccc3c3nnc(C(=O)c4ccccc4)nc32)cc1 | -0.463 | 3.59 | 0.563 | -0.357 | -0.367 | 0.0491 | -0.332 | -0.0926 | 0.302 | -0.306 | -0.563 | 0.0578 (inactive) | 0.12 | 0.012 | -0.141 | -0.111 | 0.246 | -0.472 | 0.261 | 0.0083
C=CC[C@@H]1C=C[C@H](ON=C(C)CCC(=O)OC[C@H]2O[C@H](C#Cc3ccccc3)C=C[C@@H]2Oc2ccc(C)cc2)[C@@H](CO)O1 | 1.42 | 0.568 | 0.605 | 0.759 | 0.188 | -0.0236 | 0.0639 | -0.0463 | 0.728 | 0.742 | 0.791 | 0.153 (inactive) | -0.0898 | -0.101 | 0.286 | 1.23 | 0.441 | 1.29 | 0.126 | 1.13
O=c1n(-c2ccccc2)c(=O)n2n1CC[C@@H]1C(=NOCc3ccccc3)[C@H]3O[C@H]3[C@@H](O)[C@@H]12 | 0.0398 | -2.05 | 0.582 | -0.608 | -0.879 | -0.164 | -0.0035 | -0.113 | 0.0741 | 1.55 | -0.101 | 0.371 (inactive) | -0.179 | -0.189 | 0.745 | -0.539 | -0.289 | -0.712 | -0.0034 | -0.073
CC(C)(C)N1C(=O)[C@H]2[C@H]3[C@H](O)[C@H](O)CC(=NO[C@@H]4O[C@H](CO)[C@@H](O)[C@H](O)[C@H]4O)[C@H]3CC[C@H]2C1=O | 0.518 | -1.13 | 0.4 | -0.653 | -1.12 | -0.0337 | -0.0769 | -0.196 | 0.509 | -0.309 | -0.383 | 0.674 (inactive) | 0.0864 | 0.0037 | 0.182 | 0.276 | -0.12 | 0.217 | 0.926 | -0.409
CC(C)CON=C1C[C@@H](O)[C@@H](O)[C@@H]2[C@@H]3C(=O)N(C(C)(C)C)C(=O)[C@@H]3CC[C@H]12 | 1.05 | -0.451 | -0.23 | -0.302 | 0.412 | -0.124 | -0.262 | 0.0589 | 0.274 | 1.5 | -0.135 | 0.3 (inactive) | 0.0039 | -0.124 | 0.11 | 1.36 | 0.057 | 1.01 | 0.297 | -1.23
